# Measured values from PubChem BioAssay (NCI).
# The panel holds about 79,000 compounds, 15% with a hit somewhere; the sample as a whole holds those more often. Values without a mark were called inactive. Activity calls are given as the source filed them. Cut-off read from the data, not from the text of the source: active = growth inhibition above about 70%; inactive = the rest.
# How the values were obtained:
# [1] = NCI Yeast Anticancer Drug Screen. Data for the rad50 strain (AID 155);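 note: 0% = growth of vehicle-only cultures of the same strain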; details: S. cerevisiae rad50 strain growth inhibition, hits give high values
# Outline: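 Compounds were tested on a yeast strain with an engineered DNA damage repair alteration; the reported value is growth inhibition normalised to vehicle treatment.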
# [2] = NCI Yeast Anticancer Drug Screen. Data for the mec2-1 strain (AID 157); details: S. cerevisiae mec2-1 strain, hits give high values
# Outline: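 Vehicle-treated cultures served as reference for growth inhibition of compound-exposed mec2-1 yeast.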
# [3] = NCI Yeast Anticancer Drug Screen. Data for the sgs1 mgt1 strain (AID 161);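 note: 0% = growth of cultures given vehicle only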; details: S. cerevisiae sgs1 mgt1 strain, hits give high values
# Outline: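 Inhibition of yeast growth, normalised to vehicle-treated controls, is reported for a strain bearing genetic alterations in DNA damage repair.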
# [4] = NCI Yeast Anticancer Drug Screen. Data for the cln2 rad14 strain (AID 165);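 note: 0% = growth equal to vehicle treated cultures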; details: S. cerevisiae cln2 rad14 strain, hits give high values
# Outline: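 Each compound was tested on cln2 rad14 yeast. Inhibition of growth was calculated against vehicle-exposed controls.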
# [5] = NCI Yeast Anticancer Drug Screen. Data for the bub3 strain (AID 167); details: S. cerevisiae bub3 mutant strain, hits give high values
# Outline: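 Growth of a checkpoint-deficient yeast mutant is measured after compound exposure. Values represent inhibition relative to vehicle.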
# [6] = NCI Yeast Anticancer Drug Screen. Data for the mlh1 rad18 strain (AID 175); details: S. cerevisiae mlh1 rad18 strain growth inhibition, hits give high values
# Outline: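 Vehicle-treated cultures served as the reference for growth inhibition in a yeast strain carrying DNA damage repair alterations exposed to each compound.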
# [7] = at 5.0 µM (retest, dose inferred, filed as 0.5)
# [8] = at 50.0 µM (retest, dose inferred, filed as 5.0)
SMILES,"growth inhibition [1, 7]","growth inhibition [1, 8]",growth inhibition ([1]; at 50.0 µM),"growth inhibition [2, 7]","growth inhibition [2, 8]",growth inhibition ([2]; at 50.0 µM),"growth inhibition [3, 7]","growth inhibition [3, 8]",growth inhibition ([3]; at 50.0 µM),"growth inhibition [4, 7] [%]","growth inhibition [4, 8]",growth inhibition ([4]; at 50.0 µM),"growth inhibition [5, 7]","growth inhibition [5, 8]",growth inhibition ([5]; at 50.0 µM),"growth inhibition [6, 7]","growth inhibition [6, 8]",growth inhibition ([6]; at 50.0 µM)
C/C=C/C=C/C(=O)Nc1ccc([N+](=O)[O-])cc1,0%,53%,39.8%,-5%,39%,-0.4%,-1%,74% (active),87% (active),-9,16%,10.7%,0%,63%,36.4%,0%,32%,32.4%
O=C1c2ccc(Cl)cc2C(=O)c2cc(Cl)ccc21,7%,99% (active),91.9% (active),11%,98% (active),46.5%,3%,99% (active),65.3%,-12,99% (active),14.3%,19%,99% (active),89.2% (active),8%,99% (active),77% (active)
CCCCCN(CCCCC)CC(=O)OCC1(C)CCCC2(C)C3CCC(C(C)C)=CC3=CCC12 (configuration not stated),1%,22%,-3.45%,2%,54%,-9.75%,-3%,80% (active),74.2% (active),-1,39%,-59%,1%,73% (active),-8.05%,2%,67%,28.4%
Cc1ccc(NC(=S)SCc2ccc3c(c2)OCO3)cc1Br,46%,96% (active),89.8% (active),29%,98% (active),91.8% (active),55%,98% (active),91.9% (active),52,98% (active),88.5% (active),58%,99% (active),91% (active),36%,97% (active),89.8% (active)
CCCOC1=C(Cl)C(=O)c2cccc([N+](=O)[O-])c2C1=O,94% (active),98% (active),99.5% (active),97% (active),99% (active),99.5% (active),81% (active),99% (active),99.4% (active),20,99% (active),99% (active),97% (active),99% (active),99.5% (active),93% (active),98% (active),99.1% (active)
O=C(NC1=C(Cl)C(=O)c2ccccc2C1=O)C(=O)C(C(=O)c1ccc2ccccc2c1)C1OC(=O)c2ccccc21 (configuration not stated),33%,85% (active),89.8% (active),16%,59%,63.5%,30%,98% (active),88.5% (active),20,95% (active),88.1% (active),22%,99% (active),85.3% (active),26%,83% (active),88.8% (active)
CC(=O)O/C=C1\c2ccccc2CCC1c1ccc2ccccc2c1 (configuration not stated),7%,-5%,-4.45%,-4%,-13%,-23.9%,1%,11%,0.3%,-19,-22%,1.45%,5%,4%,27.9%,9%,9%,-0.15%
C1=Cc2ccccc2/C1=C/c1ccccc1,-1%,93% (active),86.3% (active),-32%,89% (active),60.6%,1%,97% (active),88% (active),-7,56%,61.8%,-4%,95% (active),96.7% (active),0%,97% (active),91.2% (active)
CC(=O)c1c(-c2ccc(Cl)cc2)c(-c2ccc(Cl)cc2)nn(CCO)c1=O,12%,86% (active),97.8% (active),4%,76% (active),97.9% (active),2%,89% (active),98.2% (active),3,78% (active),89.3% (active),4%,78% (active),92.1% (active),4%,80% (active),97.8% (active)
NCCCN1c2ccccc2Sc2ccc(Cl)cc21,-7%,75% (active),-10.7%,12%,58%,-25.5%,10%,83% (active),13.4%,0,20%,-25.7%,-1%,37%,71.9% (active),17%,98% (active),18.1%
COc1ccc(N=NN(C)C)cc1,-13%,65%,97% (active),13%,28%,70.3% (active),-7%,35%,83.7% (active),-42,26%,76.5% (active),-12%,50%,72% (active),17%,92% (active),94.6% (active)
CCC(Cl)COP(=O)(OCC(Cl)CC)OC(c1ccc(Cl)c(Cl)c1)P(=O)(OCC(Cl)CC)OCC(Cl)CC (configuration not stated),8%,23%,55%,14%,11%,91.2% (active),-1%,7%,93% (active),-10,1%,76.2% (active),-3%,9%,55.6%,7%,37%,85.7% (active)
S=c1[nH]c2c(-c3ccccc3)cccc2s1,-4%,74% (active),62.1%,-6%,62%,76.9% (active),12%,78% (active),86.2% (active),-16,41%,60.5%,-20%,44%,53.8%,1%,65%,87.5% (active)
O=S(=O)(Nc1ccccn1)c1ccc(N=Cc2c3ccccc3nc3cc(Cl)ccc23)cc1,2%,27%,98.8% (active),5%,18%,85.8% (active),1%,1%,99.2% (active),4,-17%,97.5% (active),9%,6%,57.6%,5%,6%,98.2% (active)
CC(=O)Nc1[c-]cccc1.CC(=O)Nc1[c-]cccc1.CC(=O)O.CC(=O)O.[Pd].[Pd],2%,31%,79.8% (active),-1%,51%,87.2% (active),17%,89% (active),92.5% (active),-7,25%,45.1%,-4%,31%,58.7%,-1%,55%,95.8% (active)
COc1ccc(OC)c2c1C=C[C@H](C1(C)SCCS1)C2C(C)=O (some centres not stated),6%,82% (active),74% (active),-4%,88% (active),82% (active),6%,77% (active),80.7% (active),7,83% (active),72.3% (active),-2%,90% (active),76.5% (active),-13%,92% (active),77% (active)
CCCCOC(=O)C#CC(=O)OCCCC,-144%,-114%,99.6% (active),-45%,-46%,99.5% (active),-64%,-40%,99.3% (active),-58,-65%,99.2% (active),-69%,-71%,99.3% (active),-146%,-105%,99.2% (active)
Cc1cc(N=O)c(NO)cc1C,3%,29%,95.8% (active),16%,29%,79.7% (active),6%,22%,79.7% (active),2,16%,65.7%,28%,61%,92.5% (active),18%,81% (active),88.8% (active)
COC1/C=C/OC2(C)Oc3c(C)c(O)c4c(c3C2=O)C(=O)c2cnc(nc2C4=O)/C(C)=C\C=C\C(C)C(O)C(C)C(O)C(C)C(OC(C)=O)C1C (configuration not stated),10%,97% (active),53.9%,17%,99% (active),55.2%,9%,99% (active),42.2%,36,97% (active),56.1%,23%,98% (active),48.9%,20%,98% (active),50.9%
